High-throughput results deposited in PubChem BioAssay by The Scripps Research Institute Molecular Screening Center.
GPR151 ag – activators of human GPR151, primary screen, cell-based, PathHunter beta-arrestin, luminescence | G-protein coupled receptor 151 (Homo sapiens), Q8TDV0 | PathHunter beta-arrestin GPR151 cells | activation, % at 11.2 µM | 650,000 compounds, 1% hits | AID 1508602, 2020; in the data active = activation above about 4.9%;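 also: 0% = median of compound wells and 100% = cells with positive control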
MITF inh – MITF inhibitors, primary screen, biochemical, AlphaScreen, human; Microphthalmia-associated transcription factor (Homo sapiens), O75030; AlphaScreen MITF homodimerization, bead proximity signal; 650,000 compounds, 0.91% hits; inhibition, % at 2.6 µM; in the data active = inhibition above about 50%;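 also: 0% = vehicle wells with protein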
Target sequence (O75030 whole entry, looked up): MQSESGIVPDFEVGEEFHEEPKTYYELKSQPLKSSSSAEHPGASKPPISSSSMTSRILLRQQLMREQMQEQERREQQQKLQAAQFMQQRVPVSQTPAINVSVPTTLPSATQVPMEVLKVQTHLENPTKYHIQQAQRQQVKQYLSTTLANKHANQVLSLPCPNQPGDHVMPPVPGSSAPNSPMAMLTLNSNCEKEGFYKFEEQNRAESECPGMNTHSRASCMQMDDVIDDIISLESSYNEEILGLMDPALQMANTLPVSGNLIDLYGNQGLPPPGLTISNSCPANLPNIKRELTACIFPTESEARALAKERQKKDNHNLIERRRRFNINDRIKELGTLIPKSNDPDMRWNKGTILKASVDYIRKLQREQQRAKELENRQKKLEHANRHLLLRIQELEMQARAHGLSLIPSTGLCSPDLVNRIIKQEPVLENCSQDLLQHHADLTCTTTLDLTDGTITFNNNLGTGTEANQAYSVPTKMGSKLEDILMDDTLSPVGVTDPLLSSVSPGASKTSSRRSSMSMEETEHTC
TEAD-YAP block – TEAD-YAP interaction inhibition, primary screen, TEAD-YAP interaction inhibitor project, luminescence, HEK-TIYL cells; TEAD-Gal4/YAP UAS-luciferase luminescence; inhibition, % at 9.12 µM; 640,000 compounds, 1.4% hits; in the data active = inhibition above about 32%;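 also: 0% = median of test compound wells and 100% = reference inhibitor wells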
FBW7 activator – FBW7 E3 ligase activators, primary screen, biochemical, AlphaScreen, human; F-box/WD repeat-containing protein 7 (Homo sapiens), Q969H0; AlphaScreen FBW7–phospho-cyclin E peptide binding, activator screen; normalized activity (activation), % at 26.1 µM; 650,000 compounds, 0.13% hits; in the data active = normalized activity above about 1.9%;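 also: purified mutant Fbw7 with reduced substrate affinity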
Starred values were filed as active, the others as inactive. Only some compounds are listed: those with a hit (about 3.4% of all), similar ones and a draw of the others.

SMILES	GPR151 ag	MITF inh	TEAD-YAP block	FBW7 activator
O=C(NCc1cccs1)c1ccc(OCc2ccc3ccccc3n2)cc1	0	4	-20	0
CN(CCc1ccccn1)Cc1ccccc1C(F)(F)F	-1	35	-2	0
Cc1cccc(N(C)c2ccnc3c(-c4ccc(N)cc4)cnn23)c1	0	18	56*	0
c1cnc2c(-c3cnc4c(Nc5ccc6[nH]ccc6c5)nccn34)cccc2c1	0	7	55*	-1
Nc1ccc(-c2cc3ccccc3oc2=O)cc1	0	-4	70*	0
COc1ccc([N+](=O)[O-])cc1NS(=O)(=O)c1cccc(C(=O)OC(C)C(N)=O)c1 (configuration not stated)	-1	-1	4	0
Cc1cccc(N2CCN(C(=O)Cn3ncc4ccccc43)CC2)c1C	-2	5	1	0
CC(=O)n1cc(/C=C/C=O)c2ccccc21	0	-2	18	0
Cc1[nH]n(-c2ccccc2)c(=O)c1C=Nc1ccc(N(C)C)cc1	0	63*	21	0
O=C(Nc1ccc(O)cc1)c1ccc(Br)o1	-1	-4	-10	0
CN(C)c1ccc(/C=C(\C#N)C(=O)OCC(=O)Nc2ccc(S(N)(=O)=O)cc2)cc1	-1	11	3	0
O=C1CCCC2=C1C(c1ccc(O)cc1)Nc1ccc(C(=O)c3ccccc3)cc1N2 (configuration not stated)	0	4	34*	0
O=C(NCCc1ccc(Cl)cc1)c1ccc(Cn2nnc3ccsc3c2=O)cc1	2	8	10	0
C=CCNC(=O)c1cc(-c2ccc3c(c2)OCO3)on1	-1	0	-16	0
OCCNc1nc(Nc2ccc3ncccc3c2)nc2c1ncn2-c1ccccc1	-1	19	45*	0
CC1CCCN(c2ncnc3c2cnn3-c2ccccc2)C1 (configuration not stated)	-1	-8	84*	0
O=C(NCc1ccccc1)c1ccnc(Nc2cnccn2)c1	2	-7	5	0
O=C1NC(c2ccc(Br)cc2)=N/C1=C\c1ccccc1F	0	-2	2	0
Cc1ccc(/C=N/NC(=O)CNC(=O)c2ccccc2Br)cc1	2	-13	47*	0
COc1ccc(/C(C)=N\NC(=O)COc2ccc(C)cc2C)cc1OC	1	4	4	0
COc1cc(/C=C2\C(=O)ON=C2C)cc(Cl)c1OC(C)C	0	75*	-4	0
Cc1nc(N2CCOCC2)nc(Nc2cccc(F)c2)c1[N+](=O)[O-]	-1	10	0	0
CC(C)(C)c1csc(CN2CCN(CC(=O)NC3CCCCC3)CC2)n1	1	26	1	0
CC(=O)Oc1ccc(-c2csc(Nc3cccc(O)c3)n2)cc1	-1	1	-29	0
c1ccc(Nc2nc(Nc3ccc(N4CCOCC4)cc3)c3ncn(-c4ccsc4)c3n2)nc1	1	2	37*	0
SMILES	GPR151 ag	MITF inh	TEAD-YAP block	FBW7 activator
NS(=O)(=O)c1ccc(NC(=S)NCCCCc2ccccc2)cc1	1	-2	9	0
CC(C)N(CCNc1nc(Nc2ccc(N3CCOCC3)cc2)nc2c1ncn2-c1ccccc1)C(C)C	-1	10	13	0
CCOc1ccc2nc(NC(=O)c3cccs3)sc2c1	-9	-12	31	0
CC(C)(C)c1cc(CC(=O)O)c2c(c1)C(C)(C)CC2	-2	7	48*	1
CCOC(=O)c1c(-c2ccccc2)oc2c1cc(OC(=O)c1cccc(Cl)c1)c1ccccc12	0	5	3	0
CCN1C(=O)/C(=C/C=C2\N(CC)c3ccc(-c4ccccc4)cc3C2(C)C)SC1=Nc1ccc(C)cc1	1	-2	-1	0
CC(=O)Nc1nc(-c2ccc3c(c2)CCN3C(=O)C2CC2)c(C)s1	1	3	75*	0
COc1ccc(OCC(=O)Nc2cc(-c3nc4cc(C(C)C)ccc4o3)ccc2Cl)cc1	0	-7	70*	0
Cc1ccc(C(=O)O/N=C(\N)c2ccccc2)c(Cl)c1	5	4	74*	0
CC(=O)C1=NN(c2ccccc2)C(c2ccccc2OCc2ccc(Cl)cc2)N1c1ccc(Cl)cc1 (configuration not stated)	-2	-26	1	0
N#Cc1cc2cc3c(cc2nc1SCc1cccnc1)OCCO3	1	3	-14	0
CC(C)(C)c1ccc(Cn2cnc3sc4c(c3c2=O)CCCC4)cc1	1	-2	62*	0
N#CCCN(C(=O)CCl)c1cccc(Cl)c1	0	3	74*	0
O=C(c1cc(-c2ccc(Cl)cc2)on1)N1CCCCCC1	1	12	-41	0
CCc1ccc2nc(SCC(=O)OC)c(C#N)cc2c1	1	5	-61	0
COc1cccc(C2=CC(c3cc(Br)ccc3F)n3nnnc3N2)c1 (configuration not stated)	2	4	46*	0
COc1cccc(N2CCN(C(=O)c3ccc(CS(=O)c4ccc(C)cc4)o3)CC2)c1 (configuration not stated)	0	-6	63*	0
CN(C)C(=O)CSc1nc2ccccc2n1CC(=O)NC(C)(C)C	1	-4	-5	0
N#Cc1nc(-c2cccc(Cl)c2)oc1N1CCN(C(=O)c2ccc(Cl)cc2)CC1	5	-7	-7	0
Cc1cc(/C=C2/C(=N)N3C=CSC3=NC2=O)c(C)n1-c1ccccc1	-2	5	88*	0
C=CCOc1ccccc1CN1CCc2nnc(CNC(=O)C3CCCN(C)C3)n2CC1 (configuration not stated)	-1	10	1	0
Nc1cc(Br)c2c(c1)OCCO2	-1	18	66*	0
COc1cccc(CN(C)CCc2ccccn2)c1OC	-1	41	-2	0
CCOc1ccccc1/C=N\NC(=O)c1cccnc1	0	14	6	0
NC(=O)C1CCN(C2=NS(=O)(=O)c3ccccc32)CC1	-2	-1	7	0
O=C1OC(c2ccc(-c3ccccc3)cc2)=N/C1=C\c1ccc(Cl)c(Cl)c1	1	16	9	0
O=C(c1cc2ccccn2n1)N1CCc2ccccc21	-5	-7	66*	0
O=C(O)c1ccc(NCCSCc2ccccc2)c([N+](=O)[O-])c1	0	-5	35*	0
